What all share (assay): DAPPL (digital affinity profiling via proximity ligation, sequencing); 10 mM Tris-HCl pH 7.5, 50 mM NaCl, 1 mM DTT, 4% glycerol, room temperature, 30 min; GST-TFs on glutathione beads, 16-mer random dsDNA library, 0.1% formaldehyde crosslink after washing; high values mean tight binding
Settings in all cases: protein: recombinant; tags: N-terminal GST; dsDNA, one strand shown

Assay [1] concerns the target T1, ERF (Homo sapiens, UniProt P50548 1-548).
T1 sequence: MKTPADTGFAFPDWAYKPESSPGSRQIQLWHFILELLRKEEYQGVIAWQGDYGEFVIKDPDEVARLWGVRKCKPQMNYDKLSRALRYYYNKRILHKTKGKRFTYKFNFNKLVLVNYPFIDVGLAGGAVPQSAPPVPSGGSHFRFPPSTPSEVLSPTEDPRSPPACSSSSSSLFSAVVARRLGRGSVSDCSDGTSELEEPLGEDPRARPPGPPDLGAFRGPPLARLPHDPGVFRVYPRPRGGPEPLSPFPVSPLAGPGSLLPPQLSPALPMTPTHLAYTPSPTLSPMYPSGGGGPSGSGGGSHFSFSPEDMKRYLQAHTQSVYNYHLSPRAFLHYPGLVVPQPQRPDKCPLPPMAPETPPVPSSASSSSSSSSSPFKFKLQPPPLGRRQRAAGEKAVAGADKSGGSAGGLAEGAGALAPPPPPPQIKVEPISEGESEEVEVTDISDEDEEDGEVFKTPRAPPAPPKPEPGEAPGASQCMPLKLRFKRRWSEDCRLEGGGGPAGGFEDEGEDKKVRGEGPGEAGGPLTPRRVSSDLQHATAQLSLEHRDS
Summed up:
(§1)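 Human transcription factors carrying a GST fusion were produced in yeast, bound to glutathione beads, tagged with DNA barcodes and pooled together with a tag-only sample. Each pool was held with 200 nmole of a random double-stranded 16-mer DNA library in Tris/NaCl/DTT/glycerol buffer for 30 min at room temperature, then washed, crosslinked in 0.1% formaldehyde, proximity-ligated with BsaI/T4 ligase (1 h, 37 °C), PCR-amplified and sequenced on an Illumina NextSeq500. Binding signal is the read frequency of each hexamer for a given factor divided by its frequency in the tag-only sample.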

Assay [2] has as its target T2, ETV3L (Homo sapiens, UniProt Q6ZN32 1-361).
T2 sequence: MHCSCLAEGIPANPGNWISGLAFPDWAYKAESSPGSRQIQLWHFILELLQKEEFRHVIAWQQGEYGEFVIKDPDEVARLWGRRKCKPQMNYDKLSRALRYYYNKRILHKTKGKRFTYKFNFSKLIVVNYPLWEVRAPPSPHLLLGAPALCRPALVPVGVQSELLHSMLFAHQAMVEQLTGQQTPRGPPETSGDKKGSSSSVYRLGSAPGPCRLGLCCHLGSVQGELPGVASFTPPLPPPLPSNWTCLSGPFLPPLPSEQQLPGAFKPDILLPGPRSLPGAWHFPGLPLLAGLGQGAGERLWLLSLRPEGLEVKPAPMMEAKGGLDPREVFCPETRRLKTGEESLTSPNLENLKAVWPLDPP
Summed up: as §1

Assay [3] deals with T3, ETS2 (Homo sapiens, UniProt P15036 1-469).
T3 sequence: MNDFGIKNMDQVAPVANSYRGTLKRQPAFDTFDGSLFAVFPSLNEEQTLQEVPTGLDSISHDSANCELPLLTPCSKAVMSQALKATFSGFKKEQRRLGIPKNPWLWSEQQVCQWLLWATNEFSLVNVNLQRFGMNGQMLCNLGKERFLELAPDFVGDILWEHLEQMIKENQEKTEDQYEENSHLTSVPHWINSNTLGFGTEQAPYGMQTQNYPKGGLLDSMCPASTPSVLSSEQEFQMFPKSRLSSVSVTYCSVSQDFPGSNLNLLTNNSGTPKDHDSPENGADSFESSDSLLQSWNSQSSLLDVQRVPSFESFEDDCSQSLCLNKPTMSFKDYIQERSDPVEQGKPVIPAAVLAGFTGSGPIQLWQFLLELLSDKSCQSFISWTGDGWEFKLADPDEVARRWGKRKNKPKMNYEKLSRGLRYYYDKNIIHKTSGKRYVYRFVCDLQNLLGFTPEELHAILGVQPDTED
The method, boiled down:
as §1

The target in assay [4] is T4, SPDEF (Homo sapiens, UniProt O95238 1-335).
T4 sequence: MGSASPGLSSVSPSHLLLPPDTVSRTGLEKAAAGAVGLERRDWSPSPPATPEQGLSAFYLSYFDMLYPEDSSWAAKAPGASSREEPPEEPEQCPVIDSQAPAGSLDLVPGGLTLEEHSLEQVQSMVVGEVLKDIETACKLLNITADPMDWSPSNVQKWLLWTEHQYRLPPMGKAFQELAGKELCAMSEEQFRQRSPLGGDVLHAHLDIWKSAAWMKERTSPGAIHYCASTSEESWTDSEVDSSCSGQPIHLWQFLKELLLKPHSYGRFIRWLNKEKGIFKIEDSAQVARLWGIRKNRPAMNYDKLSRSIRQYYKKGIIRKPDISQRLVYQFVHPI
Summed up:
as §1

The target of assay [5] is T5, ETV7 (Homo sapiens, UniProt Q9Y603 1-341).
T5 sequence: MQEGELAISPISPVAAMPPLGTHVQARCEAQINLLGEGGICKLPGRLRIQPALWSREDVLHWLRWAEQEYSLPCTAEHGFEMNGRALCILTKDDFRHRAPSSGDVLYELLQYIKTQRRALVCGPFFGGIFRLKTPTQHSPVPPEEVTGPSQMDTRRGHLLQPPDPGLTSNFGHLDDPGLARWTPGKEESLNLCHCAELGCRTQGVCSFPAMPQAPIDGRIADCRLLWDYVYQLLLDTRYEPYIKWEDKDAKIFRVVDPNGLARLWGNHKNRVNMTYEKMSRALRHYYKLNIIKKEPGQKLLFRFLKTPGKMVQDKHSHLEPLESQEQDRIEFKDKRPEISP
The method, boiled down:
as §1

In assay [6] the target is T6, ELF5 (Homo sapiens, UniProt Q9UKW6-2 1-255).
T6 sequence: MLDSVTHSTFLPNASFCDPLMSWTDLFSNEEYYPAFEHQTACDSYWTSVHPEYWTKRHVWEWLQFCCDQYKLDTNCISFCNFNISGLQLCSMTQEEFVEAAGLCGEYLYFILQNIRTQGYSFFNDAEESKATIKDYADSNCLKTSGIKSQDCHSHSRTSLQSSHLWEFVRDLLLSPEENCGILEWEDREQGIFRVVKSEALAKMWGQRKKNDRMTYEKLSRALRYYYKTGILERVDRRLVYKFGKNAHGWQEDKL
Summed up:
as §1

Assay [7] deals with T7, ETV3 (Homo sapiens, UniProt P41162-2 1-143).
T7 sequence: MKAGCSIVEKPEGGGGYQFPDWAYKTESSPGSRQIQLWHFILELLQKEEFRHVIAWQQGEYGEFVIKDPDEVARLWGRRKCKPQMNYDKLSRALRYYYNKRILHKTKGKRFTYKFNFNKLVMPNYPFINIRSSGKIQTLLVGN
Summed up: as §1

The target of assay [8] is ETV6 (Homo sapiens, UniProt P41212 1-452). Summed up:
as §1

Sequence of ETV6 (P41212 whole entry): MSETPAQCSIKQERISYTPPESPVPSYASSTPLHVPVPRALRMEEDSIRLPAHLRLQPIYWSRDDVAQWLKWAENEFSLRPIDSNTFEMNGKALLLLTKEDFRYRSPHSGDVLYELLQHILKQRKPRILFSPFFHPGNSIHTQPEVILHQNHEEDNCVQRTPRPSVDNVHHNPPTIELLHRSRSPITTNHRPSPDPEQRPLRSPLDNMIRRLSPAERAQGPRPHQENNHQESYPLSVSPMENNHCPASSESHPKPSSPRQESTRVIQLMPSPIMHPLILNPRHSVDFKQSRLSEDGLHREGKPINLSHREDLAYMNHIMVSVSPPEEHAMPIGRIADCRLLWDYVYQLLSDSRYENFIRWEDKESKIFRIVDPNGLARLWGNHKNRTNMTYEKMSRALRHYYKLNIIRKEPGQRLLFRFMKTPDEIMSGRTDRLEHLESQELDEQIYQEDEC

For the sequence TATGCT, the binding signal in assay [1] was 1.18 fold enrichment (6-mer frequency, TF over GST control); in assay [2] it was 1.45 fold enrichment (6-mer frequency, TF over GST control); in assay [3], 1.29 fold enrichment (6-mer frequency, TF over GST control); in assay [4], 1.36 fold enrichment (6-mer frequency, TF over GST control); in assay [5], 1.32 fold enrichment (6-mer frequency, TF over GST control); in assay [6], 1.29 fold enrichment (6-mer frequency, TF over GST control). Also, the binding signal in assay [7] is 1.32 fold enrichment (6-mer frequency, TF over GST control); in assay [8] it was 1.24 fold enrichment (6-mer frequency, TF over GST control).
As for ACCCTA, the binding signal in assay [1] was 1.3 fold enrichment (6-mer frequency, TF over GST control); in assay [2] it was 1.26 fold enrichment (6-mer frequency, TF over GST control); in assay [3], 1.24 fold enrichment (6-mer frequency, TF over GST control); in assay [4], 1.19 fold enrichment (6-mer frequency, TF over GST control); in assay [5], 1.27 fold enrichment (6-mer frequency, TF over GST control); in assay [6], 1.19 fold enrichment (6-mer frequency, TF over GST control). In addition, the binding signal in assay [7] was 1.25 fold enrichment (6-mer frequency, TF over GST control); in assay [8], 1.17 fold enrichment (6-mer frequency, TF over GST control).
For the sequence AGCAAT, the binding signal in assay [1] is 1.1 fold enrichment (6-mer frequency, TF over GST control); in assay [2], 1.03 fold enrichment (6-mer frequency, TF over GST control); in assay [3], 1.1 fold enrichment (6-mer frequency, TF over GST control); in assay [4], 1.04 fold enrichment (6-mer frequency, TF over GST control); in assay [5] it was 1.25 fold enrichment (6-mer frequency, TF over GST control); in assay [6] it was 1.08 fold enrichment (6-mer frequency, TF over GST control). The binding signal in assay [7] was 1.18 fold enrichment (6-mer frequency, TF over GST control); in assay [8], 1.14 fold enrichment (6-mer frequency, TF over GST control).
For the sequence CGATTA, the binding signal in assay [1] is 1.07 fold enrichment (6-mer frequency, TF over GST control); in assay [2], 1.23 fold enrichment (6-mer frequency, TF over GST control); in assay [3], 1.08 fold enrichment (6-mer frequency, TF over GST control); in assay [4] it was 1.09 fold enrichment (6-mer frequency, TF over GST control); in assay [5], 1.18 fold enrichment (6-mer frequency, TF over GST control); in assay [6], 1.11 fold enrichment (6-mer frequency, TF over GST control). Besides, the binding signal in assay [7] was 1.18 fold enrichment (6-mer frequency, TF over GST control); in assay [8], 1.13 fold enrichment (6-mer frequency, TF over GST control).
In the case of TTAACT, the binding signal in assay [1] is 1.23 fold enrichment (6-mer frequency, TF over GST control); in assay [2], 1.19 fold enrichment (6-mer frequency, TF over GST control); in assay [3], 1.25 fold enrichment (6-mer frequency, TF over GST control); in assay [4], 1.18 fold enrichment (6-mer frequency, TF over GST control); in assay [5], 1.16 fold enrichment (6-mer frequency, TF over GST control); in assay [6], 1.17 fold enrichment (6-mer frequency, TF over GST control). Besides, the binding signal in assay [7] was 1.22 fold enrichment (6-mer frequency, TF over GST control); in assay [8], 1.17 fold enrichment (6-mer frequency, TF over GST control).
With TGACTT, the binding signal was 1.45 fold enrichment (6-mer frequency, TF over GST control) in assay [1]; 1.4 fold enrichment (6-mer frequency, TF over GST control) in assay [2]; 1.53 fold enrichment (6-mer frequency, TF over GST control) in assay [3]; 1.24 fold enrichment (6-mer frequency, TF over GST control) in assay [4]; 1.48 fold enrichment (6-mer frequency, TF over GST control) in assay [5]; 1.56 fold enrichment (6-mer frequency, TF over GST control) in assay [6]. For the same sequence, the binding signal is 1.46 fold enrichment (6-mer frequency, TF over GST control) in assay [7] and 1.39 fold enrichment (6-mer frequency, TF over GST control) in assay [8].
Consider AACCTT, for which the binding signal in assay [1] is 1.39 fold enrichment (6-mer frequency, TF over GST control); in assay [2] it was 1.27 fold enrichment (6-mer frequency, TF over GST control); in assay [3], 1.38 fold enrichment (6-mer frequency, TF over GST control); in assay [4], 1.29 fold enrichment (6-mer frequency, TF over GST control); in assay [5], 1.29 fold enrichment (6-mer frequency, TF over GST control); in assay [6], 1.33 fold enrichment (6-mer frequency, TF over GST control). Also, the binding signal in assay [7] is 1.28 fold enrichment (6-mer frequency, TF over GST control); in assay [8], 1.27 fold enrichment (6-mer frequency, TF over GST control).
On to CCGTCT, for which the binding signal in assay [1] is 1.28 fold enrichment (6-mer frequency, TF over GST control); in assay [2] it was 1.4 fold enrichment (6-mer frequency, TF over GST control); in assay [3], 1.29 fold enrichment (6-mer frequency, TF over GST control); in assay [4], 1.42 fold enrichment (6-mer frequency, TF over GST control); in assay [5], 1.26 fold enrichment (6-mer frequency, TF over GST control); in assay [6], 1.39 fold enrichment (6-mer frequency, TF over GST control). Further, the binding signal in assay [7] is 1.36 fold enrichment (6-mer frequency, TF over GST control); in assay [8], 1.39 fold enrichment (6-mer frequency, TF over GST control).

Values taken from paper PMC7862700, “An all-to-all approach to the identification of sequence-specific readers for epigenetic DNA modifications on cytosine”.
